For some assays here: Results with a measured potency or affinity are listed apart.

Experimental findings from ChEMBL document CHEMBL3988442, “University of Dundee, Small-Polar-MMV Screening Library” (2021) are described below.

Parameters in all cases: scale not given: direction of the effect not stated beside the values
In test [1] the target is Protein translocase subunit SecA (Escherichia coli (strain K12)) (UniProt P10408). Briefly: Assay to Identify E. coli SecA ATPase Inhibitors. In kind it is functional. As to conditions: 30 µM.
Protein translocase subunit SecA (Escherichia coli (strain K12)), sequence (P10408 whole entry): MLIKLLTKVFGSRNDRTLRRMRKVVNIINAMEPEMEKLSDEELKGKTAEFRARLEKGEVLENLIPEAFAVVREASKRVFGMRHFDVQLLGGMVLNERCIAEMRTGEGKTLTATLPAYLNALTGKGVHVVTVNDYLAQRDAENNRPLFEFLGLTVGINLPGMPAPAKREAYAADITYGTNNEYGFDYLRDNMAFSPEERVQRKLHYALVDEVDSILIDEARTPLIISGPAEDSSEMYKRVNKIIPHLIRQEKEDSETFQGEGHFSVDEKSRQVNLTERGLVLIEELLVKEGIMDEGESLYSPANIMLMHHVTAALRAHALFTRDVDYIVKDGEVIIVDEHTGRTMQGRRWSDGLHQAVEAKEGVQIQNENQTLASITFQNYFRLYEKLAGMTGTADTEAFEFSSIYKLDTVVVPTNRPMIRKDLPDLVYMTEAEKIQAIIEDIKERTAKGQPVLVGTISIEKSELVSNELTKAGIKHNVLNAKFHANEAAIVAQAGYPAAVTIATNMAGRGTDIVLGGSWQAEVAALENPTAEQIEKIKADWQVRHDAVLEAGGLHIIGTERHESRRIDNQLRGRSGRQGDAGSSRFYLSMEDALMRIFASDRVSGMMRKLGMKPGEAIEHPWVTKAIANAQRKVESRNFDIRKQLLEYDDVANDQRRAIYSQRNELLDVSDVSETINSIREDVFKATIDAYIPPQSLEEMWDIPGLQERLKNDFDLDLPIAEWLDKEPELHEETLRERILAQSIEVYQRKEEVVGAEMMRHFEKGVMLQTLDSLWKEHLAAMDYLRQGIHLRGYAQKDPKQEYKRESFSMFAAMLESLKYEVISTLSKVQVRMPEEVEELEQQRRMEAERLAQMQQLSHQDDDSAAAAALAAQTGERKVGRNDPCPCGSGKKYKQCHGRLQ
Test [2] addresses T1, Ubiquitin-activating enzyme e1, putative (Leishmania donovani (strain BPK282A1)) (UniProt E9BSI1).
T1 sequence (whole entry): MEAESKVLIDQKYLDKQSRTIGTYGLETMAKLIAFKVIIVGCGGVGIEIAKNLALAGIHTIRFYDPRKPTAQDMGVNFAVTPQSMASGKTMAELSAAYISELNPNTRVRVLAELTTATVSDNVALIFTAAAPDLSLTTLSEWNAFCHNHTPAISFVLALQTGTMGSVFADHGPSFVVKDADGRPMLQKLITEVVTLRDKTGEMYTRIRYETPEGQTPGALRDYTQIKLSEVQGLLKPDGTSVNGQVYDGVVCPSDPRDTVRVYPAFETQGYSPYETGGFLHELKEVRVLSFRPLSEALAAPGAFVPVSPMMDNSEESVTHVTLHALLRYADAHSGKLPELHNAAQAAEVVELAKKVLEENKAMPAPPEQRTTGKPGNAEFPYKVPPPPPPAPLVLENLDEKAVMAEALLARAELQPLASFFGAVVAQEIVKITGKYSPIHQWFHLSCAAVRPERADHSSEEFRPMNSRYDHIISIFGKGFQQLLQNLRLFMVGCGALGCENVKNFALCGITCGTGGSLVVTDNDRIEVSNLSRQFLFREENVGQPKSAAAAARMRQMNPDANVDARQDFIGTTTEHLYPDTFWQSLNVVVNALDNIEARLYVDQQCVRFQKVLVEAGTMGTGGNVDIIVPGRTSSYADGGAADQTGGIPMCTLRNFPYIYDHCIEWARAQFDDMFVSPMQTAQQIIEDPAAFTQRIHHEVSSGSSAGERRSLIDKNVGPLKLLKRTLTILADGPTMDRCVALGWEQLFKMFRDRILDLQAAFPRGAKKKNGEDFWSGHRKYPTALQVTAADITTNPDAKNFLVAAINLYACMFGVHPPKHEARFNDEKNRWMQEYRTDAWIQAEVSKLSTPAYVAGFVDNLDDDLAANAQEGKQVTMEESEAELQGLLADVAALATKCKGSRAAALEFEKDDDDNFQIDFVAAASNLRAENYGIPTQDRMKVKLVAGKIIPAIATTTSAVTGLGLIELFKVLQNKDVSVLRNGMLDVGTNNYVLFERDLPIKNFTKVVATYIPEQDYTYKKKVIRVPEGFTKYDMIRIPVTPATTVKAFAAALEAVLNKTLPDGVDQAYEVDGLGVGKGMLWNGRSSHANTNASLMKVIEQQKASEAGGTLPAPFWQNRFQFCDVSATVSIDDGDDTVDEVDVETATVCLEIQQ
The test is described as follows: Leishmania donovani Ubiquitin Activating Enzyme (LdE1). In kind it is functional. The following applies: 30 µM.

Test [3] addresses AMP-activated protein kinase, AMPK (Homo sapiens) (UniProt P54646+O43741+P54619+Q9UGJ0+Q9Y478+Q13131+Q9UGI9). The test is described as follows: AMP-dependent Kinase enzyme assay. An in vitro enzyme assay that detects ADP turnover that is directly proportional to AMPK activity. This uses naive AMPK that is activated during the assay with MK-8722. In kind it is functional. As to conditions: 30 µM.

Test [4] addresses Sialic acid-binding Ig-like lectin 9 (Homo sapiens) (UniProt Q9Y336). Briefly: Hs-Siglec9 ALPHAscreen SOP 20170721. As to conditions: 10 µM.
For a further test, the system named is Trypanosoma cruzi. Briefly: Trypanosoma cruzi phosphomannomutase and mannose-1-phosphate guanylyltransferase assay. In kind it is functional. As to conditions: 10 µM.
Test [5] has as its target T2, Arginase-2, mitochondrial (Homo sapiens) (UniProt P78540).
T2 sequence (whole entry): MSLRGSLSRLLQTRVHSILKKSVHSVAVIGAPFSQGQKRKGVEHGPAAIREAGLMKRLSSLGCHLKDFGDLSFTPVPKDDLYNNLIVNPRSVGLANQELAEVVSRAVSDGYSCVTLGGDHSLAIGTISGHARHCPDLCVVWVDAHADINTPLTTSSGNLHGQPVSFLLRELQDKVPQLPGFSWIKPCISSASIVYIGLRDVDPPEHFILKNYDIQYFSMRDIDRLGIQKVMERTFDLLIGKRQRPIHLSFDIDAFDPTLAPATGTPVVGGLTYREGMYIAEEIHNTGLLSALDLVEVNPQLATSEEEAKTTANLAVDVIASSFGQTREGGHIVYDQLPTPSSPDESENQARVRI
Briefly: in vitro enzyme assay to detect the production of urea directly proportional to the activity of Arginase II. Further: in the data most compounds retested in dose-response had high values. As to conditions: 33.3 µM. In kind it is functional.

Test [6] deals with T3, Proteasome subunit beta (Trypanosoma cruzi) (UniProt O96673).
T3 sequence (whole entry): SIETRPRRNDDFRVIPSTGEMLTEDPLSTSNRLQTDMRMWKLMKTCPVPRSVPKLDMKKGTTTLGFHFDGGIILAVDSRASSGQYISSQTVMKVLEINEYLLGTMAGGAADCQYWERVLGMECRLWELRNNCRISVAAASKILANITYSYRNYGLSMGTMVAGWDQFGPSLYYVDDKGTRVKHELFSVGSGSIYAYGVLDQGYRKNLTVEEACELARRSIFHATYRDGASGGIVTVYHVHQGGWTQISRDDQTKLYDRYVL
Briefly: Trypanosoma cruzi proteasome chymotrypsin-like activity (TcProtChymo) assay. Further: in the data most compounds retested in dose-response had high values. In kind it is functional. The following applies: 9.37 µM.

The species named for a further test is Homo sapiens. Briefly: To identify inhibition of the IFN signalling (Jak-Stat) pathway via expression of an eGFP reporter gene under the control of an IFN-stimulated response element (ISRE) containing MxA promoter. In kind it is functional. The following applies: 30 µM.
The target in test [7] is T4, Tyrosyl-tRNA synthetase, putative (Trypanosoma cruzi (strain CL Brener)) (UniProt Q4DSP6).
T4 sequence (whole entry): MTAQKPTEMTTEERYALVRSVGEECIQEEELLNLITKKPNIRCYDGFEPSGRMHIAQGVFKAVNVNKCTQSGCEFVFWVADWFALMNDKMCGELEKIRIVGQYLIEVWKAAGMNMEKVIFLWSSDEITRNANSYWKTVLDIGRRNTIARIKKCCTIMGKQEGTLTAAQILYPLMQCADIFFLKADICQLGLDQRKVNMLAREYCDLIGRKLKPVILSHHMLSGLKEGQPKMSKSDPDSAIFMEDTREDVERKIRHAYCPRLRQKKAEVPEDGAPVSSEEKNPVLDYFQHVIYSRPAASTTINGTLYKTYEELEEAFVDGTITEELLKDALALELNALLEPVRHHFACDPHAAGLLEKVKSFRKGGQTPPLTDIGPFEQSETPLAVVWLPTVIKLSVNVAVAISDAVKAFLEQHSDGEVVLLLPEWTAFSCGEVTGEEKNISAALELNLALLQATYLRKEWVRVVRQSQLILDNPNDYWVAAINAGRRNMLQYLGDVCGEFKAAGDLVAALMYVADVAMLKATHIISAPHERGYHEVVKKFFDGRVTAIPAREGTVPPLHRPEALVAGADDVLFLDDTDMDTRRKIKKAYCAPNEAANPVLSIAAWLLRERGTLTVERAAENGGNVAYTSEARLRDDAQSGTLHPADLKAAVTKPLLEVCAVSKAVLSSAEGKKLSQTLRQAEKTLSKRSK
The test is described as follows: Trypanosoma cruzi tyrosyl tRNA synthetase (TcYRS) _High Tyrosine SOP. Further: in the data most compounds retested in dose-response had high values. As to conditions: 30 µM. In kind it is functional.

For test [8], the target named is T4, Tyrosyl-tRNA synthetase, putative (Trypanosoma cruzi (strain CL Brener)). Briefly: Trypanosoma cruzi tyrosyl tRNA synthetase (TcYRS) SOP. The following applies: 30 µM. In kind it is functional.
In test [9] the target is Chromo domain-containing protein 1 (Saccharomyces cerevisiae (strain ATCC 204508 / S288c) (Baker's yeast)) (UniProt P32657). Briefly: ScCHD-1 Enzyme Inhibition Assay. Further: in the data most compounds retested in dose-response had high values. In kind it is functional. The following applies: 30 µM.
Chromo domain-containing protein 1 (Saccharomyces cerevisiae (strain ATCC 204508 / S288c) (Baker's yeast)), sequence (P32657 whole entry, the tested form may be a part): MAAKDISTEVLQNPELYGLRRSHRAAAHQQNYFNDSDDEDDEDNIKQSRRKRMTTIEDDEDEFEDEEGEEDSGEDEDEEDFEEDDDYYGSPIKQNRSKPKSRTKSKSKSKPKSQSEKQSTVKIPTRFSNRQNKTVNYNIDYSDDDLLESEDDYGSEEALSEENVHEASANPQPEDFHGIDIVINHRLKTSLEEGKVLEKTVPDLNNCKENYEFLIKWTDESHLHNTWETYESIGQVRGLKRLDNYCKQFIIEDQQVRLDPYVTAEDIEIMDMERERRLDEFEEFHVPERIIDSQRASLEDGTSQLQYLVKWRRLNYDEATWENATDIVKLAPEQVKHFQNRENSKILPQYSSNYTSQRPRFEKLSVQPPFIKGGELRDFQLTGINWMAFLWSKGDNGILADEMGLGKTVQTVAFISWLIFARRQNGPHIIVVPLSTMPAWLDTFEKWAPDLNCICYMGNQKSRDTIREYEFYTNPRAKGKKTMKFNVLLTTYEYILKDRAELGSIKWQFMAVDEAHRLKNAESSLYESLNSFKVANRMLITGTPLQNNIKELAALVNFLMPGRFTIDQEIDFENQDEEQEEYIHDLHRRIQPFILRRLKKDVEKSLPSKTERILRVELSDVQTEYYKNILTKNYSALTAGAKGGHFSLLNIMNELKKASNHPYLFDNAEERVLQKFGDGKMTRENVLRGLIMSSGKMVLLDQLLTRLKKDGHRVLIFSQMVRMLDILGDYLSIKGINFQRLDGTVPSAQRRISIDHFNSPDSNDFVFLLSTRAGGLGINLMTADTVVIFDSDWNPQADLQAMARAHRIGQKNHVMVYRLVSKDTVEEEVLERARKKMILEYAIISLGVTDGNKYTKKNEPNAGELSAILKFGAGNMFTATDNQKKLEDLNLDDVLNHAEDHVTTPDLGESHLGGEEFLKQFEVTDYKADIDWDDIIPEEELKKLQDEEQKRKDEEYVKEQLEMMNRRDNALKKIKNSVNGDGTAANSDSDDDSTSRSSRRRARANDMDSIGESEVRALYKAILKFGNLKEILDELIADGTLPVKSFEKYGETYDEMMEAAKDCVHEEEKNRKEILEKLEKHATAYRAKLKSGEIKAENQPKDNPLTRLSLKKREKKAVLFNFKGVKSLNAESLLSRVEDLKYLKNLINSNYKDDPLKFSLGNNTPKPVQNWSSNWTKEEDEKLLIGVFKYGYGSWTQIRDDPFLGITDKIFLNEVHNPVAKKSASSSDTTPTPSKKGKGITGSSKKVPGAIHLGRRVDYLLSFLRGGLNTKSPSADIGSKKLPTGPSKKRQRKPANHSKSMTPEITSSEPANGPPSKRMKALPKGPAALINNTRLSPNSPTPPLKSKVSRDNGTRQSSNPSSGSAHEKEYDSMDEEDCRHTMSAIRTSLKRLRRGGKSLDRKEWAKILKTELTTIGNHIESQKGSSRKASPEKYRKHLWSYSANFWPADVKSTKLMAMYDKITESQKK

Sialic acid-binding Ig-like lectin 9 (Homo sapiens), sequence (Q9Y336 whole entry): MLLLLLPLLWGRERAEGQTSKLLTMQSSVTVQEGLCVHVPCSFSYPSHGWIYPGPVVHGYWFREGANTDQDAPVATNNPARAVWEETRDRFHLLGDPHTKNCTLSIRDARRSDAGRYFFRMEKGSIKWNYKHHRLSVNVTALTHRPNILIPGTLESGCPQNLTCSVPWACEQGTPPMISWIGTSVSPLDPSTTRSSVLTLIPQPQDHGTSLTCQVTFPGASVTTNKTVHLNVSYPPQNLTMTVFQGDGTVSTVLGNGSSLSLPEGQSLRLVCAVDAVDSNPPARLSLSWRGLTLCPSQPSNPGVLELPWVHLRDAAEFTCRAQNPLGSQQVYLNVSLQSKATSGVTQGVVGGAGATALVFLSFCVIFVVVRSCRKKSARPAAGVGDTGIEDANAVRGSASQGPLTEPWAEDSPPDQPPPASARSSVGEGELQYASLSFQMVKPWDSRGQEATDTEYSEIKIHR

With `O=C(c1cccc(S(=O)(=O)NCCCc2ncc[nH]2)c1)N1CCOCC1`, the Percent Effect in [1] is -1.26%; in [2], 5.48%; in [3], -0.693%; in test [4], -4.52%; with Trypanosoma cruzi, -7.05%; in test [5], 4.09%. For the same compound, the Percent Effect in test [6] is 13.8%; in the test listed under Homo sapiens, 5.99%; in [7] it was 2.15%; in test [8], 7.5%; in [9], -3.79%.
As to `C[C@H](O)CNC(=O)c1cnc(-c2ccccc2)nc1O`, the Percent Effect in test [1] was -3.97%; in [2], 10.8%; in test [3], -6.61%; in test [4], 24.9%; in the test with Trypanosoma cruzi it was 4.83%; in [5], 19.1%. Moreover, the Percent Effect in test [6] was 11.7%; in the test listed under Homo sapiens, -5.82%; in test [7], 2.65%; in [8], 17.1%; in test [9] it was -9.28%.
Take `CC(C)NC(=O)NCCCc1cc(N)n(-c2ccccc2)n1`: the Percent Effect was -2.64% in [1]; 5.48% in test [2]; -7.43% in [3]; 15.8% in test [4]; 5.09% in the test on Trypanosoma cruzi; -6.82% in [5]. Besides, the Percent Effect in test [6] was 24.8%; in the test listed under Homo sapiens, 14.3%; in test [7] it was 5.38%; in test [8], 17.5%; in test [9], -8.17%.
`O=C(c1cccnc1)N1CCCC2(CCN(c3ccsc3)C2=O)C1` (stereo not given): the Percent Effect in test [1] is -2.21%; in test [2], 10.4%; in test [3], 15.5%; in [4] it was -9.57%; with Trypanosoma cruzi, -8.19%; in test [5], 11%. Besides, the Percent Effect in test [6] is 20.9%; in the test listed under Homo sapiens, 9.28%; in test [7], -7.41%; in test [8], 1.28%; in [9], -9.17%.
On to `CCc1cnc(N2CC3(CCN(C(=O)c4ccoc4)C3)C2)nc1`, for which the Percent Effect in test [1] was -7.71%; in test [2] it was -10.4%; in test [3] it was 3.45%; in test [4] it was 3.13%; with Trypanosoma cruzi it was -2.46%; in test [5], 5.52%. Also, the Percent Effect was 9.65% in [6]; 8.56% in the test filed under Homo sapiens; -2.15% in test [7]; -1.24% in test [8]; -0.64% in test [9].
In the case of `Cc1nc(C)n(C2CCCN(C(=O)c3ccc(N(C)C)nn3)C2)n1` (stereo not given), the Percent Effect in test [1] was -1.66%; in test [2], -5.2%; in [3] it was 4.94%; in test [4], -6.86%; in the test with Trypanosoma cruzi, 7.35%; in test [5] it was -0.632%. In addition, the Percent Effect is 6.06% in test [6]; -42.5% in the test listed under Homo sapiens; 2.86% in [7]; 0% in test [8]; -16.9% in [9].
Regarding `Cc1cccnc1NCCNC(=O)[C@H]1CNC[C@@H](C(=O)N2CCCC2)C1`, the Percent Effect in [1] was -3.94%; in test [2] it was 2.74%; in [3], -3.43%; in test [4] it was 8.93%; in the test with Trypanosoma cruzi, 2.38%; in test [5], 0%. Further, the Percent Effect in test [6] was 10.5%; in the test listed under Homo sapiens, -27.6%; in [7] it was 5.21%; in [8] it was 13.6%; in test [9] it was -4.52%.
`CN1CCN(C[C@@H]2OC[C@H]3CN(Cc4ccsc4)CC[C@H]32)CC1`: the Percent Effect in [1] was -2.51%; in test [2], 0%; in [3] it was 1.23%; in test [4], -2.48%; with Trypanosoma cruzi, 6.95%; in test [5], -43.2%. The Percent Effect in [6] was 5.81%; in the test listed under Homo sapiens it was -3.23%; in test [7], 3.12%; in test [8], 0%; in test [9], -4.8%.
Consider `CN(CCN1CCCCCC1)C(=O)c1cc(CN2CCC(O)CC2)on1`, for which the Percent Effect in [1] is -4.14%; in test [2] it was 2.74%; in [3] it was -1.87%; in [4], -2.01%; in the test with Trypanosoma cruzi, 2.74%; in test [5], 0.909%. For the same compound, the Percent Effect in test [6] was 13.3%; in the test filed under Homo sapiens, -3.45%; in [7], 8.6%; in test [8] it was 15%; in [9], -2.4%.
Regarding `CC(C)c1nnc(NC(=O)NCc2ccnc(N(C)C)c2)s1`, the Percent Effect in [1] is 0.949%; in test [2], 8.86%; in test [3], 3.28%; in [4], -0.716%; in the test on Trypanosoma cruzi it was -2.77%; in test [5], 8.39%. Moreover, the Percent Effect was 15.8% in [6]; 30.7% in the test filed under Homo sapiens; 1.04% in test [7]; 7.59% in [8]; -17.6% in test [9].
